Assay outcomes deposited in PubChem by National Center for Advancing Translational Sciences (NCATS).
HCV inhibitor: HCV inhibition. Huh7.5.1 HCVcc-Cre infection, luciferase reporter, 44 h. Potency, µM (series often up to 41.8 µM), usual class: inhibitors. 340,000 compounds, 3.4% hits. AID 651820
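Infectious HCVcc-Cre (~0.5 moi) was added to cells just after compound, with cells seeded 4 h earlier at 1,000 per well. Luciferase activity after 44 h culture reported infection; substrate was incubated 15 min at room temperature before reading.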
AmpC inh detg: inhibitors of E. coli AmpC beta-lactamase with detergent | P00811 | 370,000 compounds, 0.041% hits | AmpC hydrolysis of nitrocefin, absorbance 480 nm, 0.01% Triton | Potency, µM (highest dose often 114 µM), actives largely listed as inhibitors; further: nearly all actives have a fitted effect of over 25% in size
Target sequence (P00811 whole entry, looked up): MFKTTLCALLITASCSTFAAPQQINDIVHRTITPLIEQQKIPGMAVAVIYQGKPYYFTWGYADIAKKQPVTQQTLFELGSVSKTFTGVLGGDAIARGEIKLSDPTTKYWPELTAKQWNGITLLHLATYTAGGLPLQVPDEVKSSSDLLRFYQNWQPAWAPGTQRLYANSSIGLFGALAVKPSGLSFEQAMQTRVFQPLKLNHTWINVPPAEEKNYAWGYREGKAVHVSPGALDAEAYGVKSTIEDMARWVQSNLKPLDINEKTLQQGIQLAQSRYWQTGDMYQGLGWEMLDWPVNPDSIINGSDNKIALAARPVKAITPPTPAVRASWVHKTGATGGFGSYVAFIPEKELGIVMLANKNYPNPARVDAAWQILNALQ
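20 mM phosphate pH 7.0 + 0.01% (detergent screen) or 0.0001% Triton X-100; 5.3 nM AmpC reagent; cpd preinc 15 min RT; nitrocefin (800 uM stock) to start; A480 q20 s × 4 min; Activity was normalised to no-enzyme and no-compound control wells.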
HCMV antiviral: blocks human cytomegalovirus replication; AID 1259415; activity change, negative = inhibition, % at 57.5 µM; 410,000 compounds, 4.5% hits; HFF cells, HCMV-luciferase reporter, 72 h; active compounds read low; in the data active means activity change below about -60%; inconclusive means no clear call, values can overlap the other calls; inactive means above about -39%
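Two compound doses tested in HFFs infected with HCMV-luciferase, MOI 1 PFU/cell, 72 h at 37C. Lysate luminescence read with OneGlo; data normalized against buffer-only and 10uM Salinomycin inhibitor controls.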
FMDV inh: foot and mouth disease virus antiviral activity | FMDV antiviral cell-based qHTS | Potency, µM (top dose mostly 57.9 µM), most hits filed as inhibitors | 410,000 compounds, 1.2% hits | AID 1159524; calls by dose curve; tested in HEK293T cells; further: read-out not given here; nearly all actives have a fitted effect of over 45% in size
AmpC inh no detg: inhibitors of E. coli AmpC beta-lactamase without detergent; 330,000 compounds, 0.52% hits; Potency, µM (series often up to 57.1 µM), usual class: inhibitors; P00811; AmpC nitrocefin hydrolysis, absorbance 480 nm, 0.0001% Triton; AID 485341; further: nearly all actives have a fitted effect of over 20% in size
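AmpC (5.3 nM in the dispensed reagent) in 20 mM phosphate pH 7.0 with 0.01% (detergent screen) or 0.0001% Triton X-100 was preincubated with compounds for 15 min at room temperature. Nitrocefin was then added from an 800 uM solution, and hydrolysis was followed at 480 nm.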
Hits are given with their value; . = inactive; ? = inconclusive; / = no result shown; + = active, no number; ! = a repeat was not active; [ ] = remark or other dose. A selection: hits, their analogues and other compounds. The true share with any hit is near 7.3%. Unless noted, the call rests on the fitted dose curve; in most records, active means well fitted curve in the direction sought with a large enough effect; inconclusive means small, poorly fitted or top-dose-only effect, or another doubt; inactive means no such curve, though single readings can be large; an effect the other way counts as inactive or inconclusive.

SMILES	HCV inhibitor	AmpC inh detg	HCMV antiviral	FMDV inh	AmpC inh no detg
COC(=O)c1c(OCc2ccccc2)cc(=O)n2c1CCN(Cc1cccc(C)n1)CC2	/	/	/	.	/
CN(CC(=O)Nc1ccc(F)cc1)C(=O)COc1ccccc1Cc1ccccc1	.[8.37 µM]	.	.	.	35µM
O=C(c1ccc2c(c1)N(Cc1cccc(Cl)c1)C(=O)c1ccccc1S2(=O)=O)N1CCCC1	/	.	?	.	/
CCN(CC)c1ccc(/C=N/NC(=S)NCc2ccccc2)c(O)c1	.	.	-63.0	.	?
COc1ccc(NC(=O)c2c(NC(=O)c3cccc(C)c3)sc3c2CCCC3)cc1	/	.	.	?	/
CN(CC(=O)Nc1cc(S(=O)(=O)N2CCCCCC2)ccc1Cl)Cc1ccc2c(c1)OCO2	?	.	.	.	.
O=C(CSc1nc(-c2ccc(F)cc2)cc(C(F)(F)F)n1)NCc1ccccc1	/	.	.	.	/
Cc1ccc(S(=O)(=O)N(CC(=O)Nc2cccc([N+](=O)[O-])c2)C2CCCCC2)cc1	.	.	?	.	.
COc1ccc(Cn2c(=O)[nH]c3cc(C(=O)N4CCN(c5cc(C)ccc5C)CC4)ccc3c2=O)cc1	/	.	.	.	/
CC(=O)c1ccc(N2CCN(c3nc4c(S(=O)(=O)c5ccc(C)c(C)c5)nnn4c4ccc(Cl)cc34)CC2)cc1	/	.	.	.	/
COc1ccc2[nH]c3c(c2c1)CC(C)NC3=O (stereo not given)	.	.	-75	.	.
Cc1cc(C)c2c(c1)c(C)cc1nnc(SCC(=O)c3ccc(F)cc3)n12	/	.	.	.	/
CC1CCCN(C(=S)SCC(=O)c2cc(Br)cc(Br)c2O)C1 (stereo not given)	.	.	.	.	.
Cc1ccc(-n2ncc3c(N4CCN(c5ccccc5)CC4)ncnc32)c(C)c1	4.5µM	.	-82	3.2µM	.
CCOc1ccccc1CNC(=O)c1cc2oc3ccccc3c2n1CC	?	.	-70	.	.
O=[N+]([O-])c1ccccc1C1Nc2cccc3cccc(c23)N1	.	.	.	.	.
COc1cccc(NC(=O)C2CCCN(c3ncnc4onc(C)c34)C2)c1 (stereo not given)	/	.	.	?	/
CC(=O)N1CCSc2ccc(S(=O)(=O)NCc3ccccc3)cc21	?	.	?	.	.
Cc1cccc(NC(=O)CSc2nc3c([nH]c4ccccc43)c(=O)n2C)c1	.	.	.	.	.
Cn1c(=O)c2c(nc(SCC(=O)N3c4ccccc4CCc4ccccc43)n2C)n(C)c1=O	.	.	.	.	.
O=[N+]([O-])c1ccc(Cl)c(C2Nc3cccc4cccc(c34)N2)c1	.	.	-81	.	.
CC1=C(C(=O)N(C(C)C)C(C)C)CC(CC(=O)NCCCCc2ccccc2)C(=O)N1Cc1ccc(C(C)(C)C)cc1 (stereo not given)	/	/	-105	?	/
N/C(=N\OC(=O)N1CCOCC1)c1ccc(Br)cc1	?	.	-76	.	.
CC(C)c1ccc(NC(=O)CSC2=Nc3ccccc3C3=NC(CCC(=O)NCc4ccco4)C(=O)N23)cc1 (stereo not given)	/	.	.	.	/
O=C(CSc1nc(-c2cccs2)cc(C(F)(F)F)n1)NCc1ccccc1	3.98µM	.	.	.	.
SMILES	HCV inhibitor	AmpC inh detg	HCMV antiviral	FMDV inh	AmpC inh no detg
COc1ccccc1CNCC(=O)Nc1cc(S(=O)(=O)N2CCOCC2)ccc1Cl	?	.	.	25µM	.
COc1ccc(CC(=O)Nc2ccc(C)c(S(=O)(=O)N3CCCCCC3)c2)cc1	?	.	.	.	.
CC(C)c1c(C(=O)NCCN2CCOCC2)cnn1-c1nccc(-c2ccco2)n1	/	/	/	.	/
CN(c1ccccc1)S(=O)(=O)c1cccc(NC(=O)C2CCCO2)c1 (stereo not given)	.	/	-62.3	.	.
COc1cccc2cc(-c3nc4sc(C(=O)Nc5ccc(F)cc5F)c(C)c4c(=O)[nH]3)c(=O)oc12	/	.	+	.	/
NNc1ncnc2sc3c(c12)CCC3	?	.	.	.	.[11.4 µM]
N/C(=N\OC(=O)Cc1ccccc1[N+](=O)[O-])c1ccncc1	.	.	-61	.	.
Cc1ccc(N(Cc2cccs2)C(=O)COc2ccccc2[N+](=O)[O-])cc1	/	.	-68	.	/
COc1ccc(S(=O)(=O)N(CC(=O)Nc2cc(C)cc(C)c2)c2ccc(Cl)cc2)cc1	/	.	.	.	/
Cc1c(NC(=O)CN2C(=O)NC3(CCCC3)C2=O)c(=O)n(-c2ccccc2)n1C	.	.	-100.9	.	.
Brc1cc(-c2ccccc2)nc(-c2ccccc2)n1	11µM	/	.	.	/
CC(C)N1CCN(c2ccc(OC[C@H]3CO[C@](Cn4cncn4)(c4ccc(Cl)cc4Cl)O3)cc2)CC1	?	?	-99	.	.
CCOC(=O)N1CCC(NC(=S)Nc2ccc3nc(N4CCN(C)CC4)cc(C)c3c2)CC1	10µM	.	.	.	.
COc1ccc(S(=O)(=O)N2CCOCC2)cc1NC(=O)CSc1ccccc1	/	.	.	.	.
Cc1ccc(NC(=O)C2(C)Cc3ccccc3C(=O)O2)cc1 (stereo not given)	.	.	-60	.	.
S=C(NCCCN1CCOCC1)N1CCN(c2nc(-c3ccccc3)cs2)CC1	?	.	?	?	.
COc1ccc(S(=O)(=O)Oc2ccc3c(c2)O/C(=C\c2cccnc2)C3=O)cc1	?	.	-110	.	.
O=C(Nc1ccc(C(F)(F)F)cc1)c1cc(S(=O)(=O)NC2CCCCCC2)ccc1F	/	.	-78	.	/
CC(=O)c1cccc(NC(=O)c2ccc(S(=O)(=O)N3CCCC3)cc2)c1	.	.	.	.	.
O=C(Nc1nc(NC(=O)c2ccco2)n(-c2ccccc2)n1)c1ccccc1	?	.	-100.0	/	.
COc1ccccc1CC(=O)Nc1ccc2nc(N3CCC(C)CC3)cc(C)c2c1	/	.	.	.	/
CCc1ccc(NC(=O)CN2CCN(Cc3ccccc3)S2(=O)=O)cc1	/	.	.	.	/
C[C@@H]1CN([C@H](C)CO)C(=O)CCCn2cc(nn2)CO[C@H]1CN(C)S(=O)(=O)c1ccc2c(c1)OCCCO2	/	/	.	.	/
CCOc1ccc(C2c3[nH]c4ccccc4c3CCN2C(=O)CCc2ccccc2)cc1 (stereo not given)	/	.	-84	.	/
Cc1cnc(-n2ncc(C(=O)NCC(C)(C)N3CCOCC3)c2C(C)C)nc1-c1ccc(F)cc1	/	/	/	.	/
SMILES	HCV inhibitor	AmpC inh detg	HCMV antiviral	FMDV inh	AmpC inh no detg
NC(Cc1ccc(O)cc1)C(=O)NN=Cc1ccccc1Cl (stereo not given)	/	/	.	/	/
O=c1oc2ccccc2c(N2CCN(c3ccc(F)cc3)CC2)c1CN1CCCC1	/	.	.	.	/
N[C@@]1(C(=O)O)CN[C@@H](C(=O)O)C1	/	/	/	.	/
CCCCCCNc1c([N+](=O)[O-])cc(C)cc1[N+](=O)[O-]	.	/	-69	.	/
CCCn1c(SCC(=O)N2CCCc3ccccc32)nc2c1c(=O)n(C)c(=O)n2C	.	35.5µM	.	.	.
CCOC(=O)C1=C(CC)Nc2ccccc2N=C1NC(=O)Nc1ccc(Cl)c(Cl)c1	?	.	-98	.	.
CN(C)c1cccc(Nc2cc3c(cn2)cc(-c2cnn(C)c2)n3C)c1	/	/	.	/	/
